# NPC1 prom act – NPC1 promoter activation | Huh7 NPC1 promoter luciferase reporter, 24 h | Potency, µM (series often up to 9.22 µM), actives largely listed as activators | 320,000 tested, 2.4% active | AID 485313; also: nearly all actives have a fitted effect of over 60% in size
#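 NPC1 promoter–luciferase Huh7 cells; 24 h compound; luminescence.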
# ELG1 genotox – inducers of genotoxicity in HEK293T ELG1-luciferase cells. AID 504466. 330,000 tested, 1.3% active. Potency, µM (titrated, usually from 46 µM), hits mostly activators. HEK293T ELG1-luciferase reporter, luminescence, 16 h; also: nearly all actives have a fitted effect of over 60% in size
#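 Genotoxic stress is detected as increased luminescence from luciferase-tagged ELG1 in HEK293T cells, measured with ONE-Glo after a 16 hr treatment at 37 °C.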
# Rab9 prom act – activates the Rab9 promoter; Huh7 Rab9 promoter-luciferase reporter, luminescence, 24 h; Potency, µM (titrated, usually from 9.22 µM), hits mostly activators; 320,000 tested, 2.8% active; also: nearly all actives have a fitted effect of over 60% in size
#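 Measured in stably transfected Huh7 cells bearing a Rab9 promoter–luciferase construct: 24 h compound treatment at 37 °C, followed by luminescence detection.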
# FLuc counter – firefly luciferase modulation, counter-screen for miR-21 project. P08659. purified FLuc, Km substrates, luminescence inhibition. Potency, µM (highest dose often 57.5 µM), actives largely listed as inhibitors. 360,000 tested, 6.9% active; also: nearly all actives have a fitted effect of over 55% in size
# Target sequence (P08659 whole entry, looked up): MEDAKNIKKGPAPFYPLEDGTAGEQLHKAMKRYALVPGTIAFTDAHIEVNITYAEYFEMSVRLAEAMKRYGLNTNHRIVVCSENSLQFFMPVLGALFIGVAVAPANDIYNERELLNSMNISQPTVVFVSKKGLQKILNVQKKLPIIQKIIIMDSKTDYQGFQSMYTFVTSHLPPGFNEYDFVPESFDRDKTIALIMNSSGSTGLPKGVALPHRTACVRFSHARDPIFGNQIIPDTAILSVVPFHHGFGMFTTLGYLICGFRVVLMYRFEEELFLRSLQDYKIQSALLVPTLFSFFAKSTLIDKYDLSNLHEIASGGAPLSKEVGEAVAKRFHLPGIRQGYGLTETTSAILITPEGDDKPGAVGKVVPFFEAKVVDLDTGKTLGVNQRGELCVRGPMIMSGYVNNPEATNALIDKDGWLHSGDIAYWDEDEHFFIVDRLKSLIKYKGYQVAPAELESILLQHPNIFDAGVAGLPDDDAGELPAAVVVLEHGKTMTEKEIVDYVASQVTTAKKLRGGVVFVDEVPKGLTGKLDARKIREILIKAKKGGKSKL
#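 Purified P. pyralis luciferase (10nM final) with 10uM D-luciferin and 10uM ATP (Km levels) in 50mM Tris acetate pH 7.5, 10mM Mg acetate, 0.01% Tween-20, 0.05% BSA; qHTS 6-point titration, ~60 µM downward; luminescence read.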
# SMN2 splice enh – increases expression of the SMN2 splice variant; HEK293 SMN2-luciferase splicing reporter, luminescence, 30-36 h; Potency, µM (highest dose often 46.1 µM), actives largely listed as activators; 210,000 tested, 2.8% active; also: nearly all actives have a fitted effect of over 55% in size
#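 HEK293 cells carry an SMN2 minigene-luciferase reporter in which exon 7 inclusion puts luciferase in frame. Cells were seeded at 2000 cells/well, attached for 10-12 hours, then exposed to compounds for 30-36 hours at 37C before ONE-Glo luminescence.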
# A number is an active result; . = inactive; ? = inconclusive; / = no result shown; [ ] = another dose, or the depositor's remark. This is a sample that favours compounds with a hit; in the whole collection about 7.5% have one here. Calls follow the shape of the dose curve; as a rule, active = well fitted curve in the direction sought with a large enough effect; inconclusive = small, poorly fitted or top-dose-only effect, or another doubt; inactive = no such curve, though single readings can be large; an effect the other way counts as inactive or inconclusive.
SMILES,NPC1 prom act,ELG1 genotox,Rab9 prom act,FLuc counter,SMN2 splice enh
COC(=O)Cn1c(C)nc2c(sc3nc(C)cc(C)c32)c1=O,?,16µM,?,12µM,11µM
O=C(Nc1cccc(Cl)c1)Nc1cccc(Cl)c1,.,.,.,?,.
COc1cccc(/C=C2/SC(=S)N(CCCC(=O)Nc3ccc(O)cc3)C2=O)c1,.,.,.,?,/
CCc1cccc(NC(=O)CCc2c(C)nn(-c3ccc(N4CCCCC4)nn3)c2C)c1,.,.,?,11µM,/
Cc1ccc(/C=C/C(=O)c2nc3ccccc3[nH]2)cc1,.,.,.,0.757µM,?
Cc1cc(=O)oc2cc(OC(=O)c3ccccc3)ccc12,.,.,.,5.36µM,.
O=C(O)c1cccc(N/N=C/C2=C(Cl)c3cc(Cl)ccc3SC2)c1,0.32µM,0.58µM,0.79µM,1.3µM,0.5µM
O=C(NC(=S)Nc1cccc(S(=O)(=O)NC2=NCCC2)c1)c1cc(-c2ccco2)nc2ccccc12,.,.,.,19µM,/
CCC(=O)Nc1cc2nn(-c3ccc(OC)cc3)nc2cc1C,0.1µM,0.411µM,?,0.301µM,.
O=C(O)c1ccc(Cl)c(S(=O)(=O)Nc2ccccc2C(=O)Nc2ccc(Cl)cc2)c1,.,.,.,26.9µM,/
Cc1ccc(Nc2ccc(C(=O)O)cc2N)cc1,?,?,.[1.84 µM],5.4µM,?
Cc1c(CC(=O)NCC(=O)O)c(=O)oc2cc3occ(-c4ccccc4)c3cc12,.,.,.,24µM,/
O=C(Cc1c[nH]c2ccccc12)Nc1nccs1,.,.,.,.,.
CC(C)Oc1ccc(CNC(=O)c2ccc3c(c2)nc2n3CCCCC2)cc1,/,/,/,9.53µM,/
Cc1ccccc1Cn1c(CN2CCc3ccccc3C2)nc2c1c(=O)n(C)c(=O)n2C,.,.,.,.,.
O=C1/C(=C/c2ccc(N3CCCC3)cc2)NC(=S)N1C1CC1,.,.,?,12µM,.
Cc1cc(NC(=O)CSc2nc(-c3ccccc3)c(C#N)c(=O)[nH]2)no1,.,.,.,.,.
O=C(Nc1ccccc1F)Nc1ccc([N+](=O)[O-])cc1Cl,?,.,3.98µM,?,/
CCN(CC)Cc1cc(C(=O)O)c(C)o1,.,.,.,?,/
COC(=O)c1ccccc1-c1ccc(/C=C2\C(=O)N(c3ccccc3)N=C2c2ccccc2)o1,.,.,.,.,.
Cc1ccc(-c2cc(C(=O)N3CCCc4ccccc43)no2)cc1,?,?,3.2µM,4.3µM,?
COc1ccc(C(=O)Nc2ccc(CN3CCS(=O)(=O)CC3)cc2)cc1,.,.,.,?,/
Cc1cc(C)nc(N/N=C/c2ccco2)n1,.,.,.,?,?
COc1ccc(-c2nn(-c3ccccc3)cc2C(=O)NCCCn2ccnc2)cc1,.,.,.,.,.
CCCCC(=O)NC(=S)Nc1cccc(C(=O)O)c1,.,.,.,24µM,/
SMILES,NPC1 prom act,ELG1 genotox,Rab9 prom act,FLuc counter,SMN2 splice enh
O=C(N/N=C/c1ccc2ncccc2c1)c1cccc([N+](=O)[O-])c1,.,.,.,3.4µM,/
COc1ccc(C(=O)Nc2nnc(SCC(=O)NCc3ccco3)s2)cc1OC,?,.,.,.,/
CC(C)c1ccc(Nc2nc(CC(=O)O)cs2)cc1,1.26µM,?,1.41µM,2.13µM,/
CCn1c(C)nc2c(C)[n+](CC(=O)c3ccc(Br)cc3)ccc21,1.12µM,1.83µM,1µM,?,.
Cc1ccc(Nc2nnc(SCC(=O)NCC3CCCO3)s2)cc1 (configuration not stated),/,.,/,/,/
COc1cccc(C(=O)Nc2cccc(-c3ccc(N4CCOCC4)nn3)c2)c1,?,.,?,2.1µM,/
COC(=O)Nc1ccc2c(c1)ncn2C1CCCCC1,.,.,.,17µM,.
COC(=O)c1ccccc1NCC(=O)c1ccc(OC)cc1,?,.,.,?,/
O=C(/C=C/c1ccccc1F)c1cccc([N+](=O)[O-])c1,.,?,.,12µM,.
COc1ccc2c(=O)c3ccccc3oc2c1,3.5µM,?,?,12µM,/
CC1CCc2nc(NC(=O)Cc3cccs3)sc2C1 (configuration not stated),3.2µM,9.2µM,2.2µM,9.5µM,14µM
Nc1c(-c2nc(-c3ccc(Cl)cc3)no2)nnn1-c1ccc(C(F)(F)F)c(Cl)c1,/,/,/,.,/
CCOc1ccc(C2C(C(=O)Nc3ccccc3)=C(C)N=c3s/c(=C/c4cccc(OCC(=O)O)c4)c(=O)n32)cc1 (configuration not stated),.,.,.,.,/
c1ccc(-n2ncc3c(NCCN4CCCCC4)ncnc32)cc1,?,?,?,19µM,.
Cc1nnsc1C(=O)NNC(=O)c1ccc(C(F)(F)F)cc1,.,.,.,17µM,/
Clc1ccc(CSc2snnc2-c2ccccc2)cc1,.,.,.,.,.
Cc1cccc(C=Nc2ccc3c(c2)oc2ccccc23)c1O,.,.,4µM,?,10µM
CCOc1cc(C(=O)CSc2nnc(CNc3ccc(Cl)cc3)o2)ccc1NC(=O)CC,.,.,.,.,/
O=C(/C=C/c1ccc(-c2ccccc2[N+](=O)[O-])o1)c1ccc(F)cc1,.,.,.,13µM,.
Cc1cccc(C(=O)Oc2ccc(/C=N/NC(=O)c3cc(O)cc(O)c3)cc2)c1,.,.,.,?,/
O=C(O)c1ccc(/C=N/O)cc1,.,.,.,.,/
Cc1ccc(-c2cc(C(=O)N/N=C/c3ccco3)[nH]n2)cc1,.,.,.,21µM,.
O=C(CS(=O)(=O)c1ccccc1)N1CCc2ccccc21,3.98µM,?,2.51µM,15.1µM,14.1µM
CCCCC[C@H](O)/C=C/C=C\CCCCCCCCCC(=O)O,/,/,/,/,.
CCc1noc(C)c1C(=O)Nc1nc2c(F)cc(F)cc2s1,.,.,?,12µM,/
SMILES,NPC1 prom act,ELG1 genotox,Rab9 prom act,FLuc counter,SMN2 splice enh
CC(C)(C)NC(=O)c1cc(-c2ccc3c(c2)OCO3)nc2ccccc12,.,.,.,17µM,/
COc1cc([N+](=O)[O-])ccc1NC(=S)NNC(=O)CCC(=O)Nc1ccccc1Cl,?,9.2µM,?,?,/
Cc1cc(C)n(-c2nc(Nc3ccccc3)nc(-n3nc(C)cc3C)n2)n1,.,.,.,.,.
O=C(CN1C(=O)C2C3C=CC(C3)C2C1=O)Nc1ccc2c(c1)OCCO2 (configuration not stated),?,?,3.5µM,17µM,.
CCN1CCN(C(=O)c2ccc(COc3cccc(Cl)c3)o2)CC1,.,.,.,.,/
CC(C)CC(=O)Nc1cccc(-c2csc(-c3ccccc3)n2)c1,.,.,.,?,?
Cc1cc2nc(-c3cccc(NC(=O)c4cccc5ccccc45)c3)oc2cc1C,/,/,/,2.1µM,.
COc1ccccc1C(=O)NNC(=O)c1ccc(Br)o1,?,?,.,17µM,/
CC(=O)n1cc(/C=N/NC(=O)c2cccc(O)c2)c2ccccc21,.,.,.,9.5µM,/
O=C(CC1CCCCC1)NCCCN1CCOCC1,.,.,.,.,.
Cc1[nH]c2ccccc2c1Cc1nnc(SCC(=O)NCc2ccco2)o1,.,.,.,.,.
CC(=O)Oc1cccc(-c2nc3ccccc3c(=O)o2)c1,.,.,.,19µM,/
O=C(CNc1ccccc1OC(F)F)N1CCc2ccccc21,3.16µM,?,3.16µM,?,14.1µM

# Screening results as filed in PubChem BioAssay.
